Experimental data from PubChem BioAssay (Tox21).
Where “and” joins values, the source holds several entries; their conditions need not be identical. Equal entries are not always repeated. Calls of active or inactive are those of the source. A call without a number means that no potency is given here. Unless noted, calls come from the whole dose curve; as a rule, active = well fitted curve in the direction sought with a large enough effect in the repeat runs; inconclusive = weak or mixed curves; inactive = no such curve, though single readings can be large; an effect the other way counts as inactive or inconclusive.

Legend:
[1] = qHTS assay for identifying genotoxic compounds that show differential cytotoxicity against isogenic chicken DT40 cell lines with known DNA damage response pathways - wild type cell line (AID 743012); note: nearly all actives have a fitted effect of over 60% in size; note: potency is the fitted concentration of half-maximal effect
How it was run: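 Cytotoxicity in repair-proficient parental chicken DT40 cells serves as the comparator for Rad54/Ku70- and Rev3-deficient lines. Cells were exposed to compounds for 40 h at 37 C/5% CO2, and ATP-based luminescence (CellTiter-Glo) measured viability.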

[2] = qHTS assay for identifying genotoxic compounds that show differential cytotoxicity against isogenic chicken DT40 cell lines with known DNA damage response pathways - Rev3 mutant cell line (AID 743014); note: nearly all actives have a fitted effect of over 55% in size; note: potency is the fitted concentration of half-maximal effect
[3] = qHTS assay for identifying genotoxic compounds that show differential cytotoxicity against isogenic chicken DT40 cell lines with known DNA damage response pathways - Rad54/Ku70 mutant cell line (AID 743015); note: nearly all actives have a fitted effect of over 60% in size; note: potency is the fitted concentration of half-maximal effect
[4] = qHTS assay to identify small molecule antagonists of the androgen receptor (AR) signaling pathway - cell viability counter screen (AID 743033; note: nearly all actives have a fitted effect of over 45% in size; note: potency is the fitted concentration of half-maximal effect)
[5] = qHTS assay to identify small molecule antagonists of the androgen receptor (AR) signaling pathway using the MDA cell line - cell viability counter screen (AID 743041; note: nearly all actives have a fitted effect of over 45% in size; note: potency is the fitted concentration of half-maximal effect)
How it was run: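 Viability read by CellTiter-Fluor fluorescence in the same wells as the antagonist screen, added after 15.5 h of a 16 h, 37C exposure. Human breast carcinoma MDA-kb2 AR-luc cells, compounds co-dosed with agonist R1881.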

[6] = qHTS assay to identify small molecule antagonists of the thyroid receptor (TR) signaling pathway (AID 743065); note: nearly all actives have a fitted effect of over 55% in size; note: potency is the fitted concentration of half-maximal effect
How it was run: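 Antagonism measured as loss of luciferase signal in GH3 cells stably carrying a TRE-luciferase reporter, co-treated with compound and T3 (1 nM final) for 23.5 h at 37 C. Viability was read in the same well by CellTiter-Fluor.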

[7] = target: Estrogen receptor (Homo sapiens) (UniProt P03372); assay: qHTS assay to identify small molecule antagonists of the estrogen receptor alpha (ER-alpha) signaling pathway (AID 743069; active = well fitted curve in the direction sought with a large enough effect in the signal ratio in the repeat runs, not every such curve was filed as active; inconclusive = weak or mixed curves, or effect the other way; inactive = no such curve, though single readings can be large or run the other way; the % refers to the signal ratio; note: potency is the fitted concentration of half-maximal effect)
How it was run: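 Antagonist mode: compounds in DMSO were co-added with 17beta-estradiol to ER-alpha-bla HEK293 cells (2% charcoal-stripped serum) and left 18 h at 37C. Reporter inhibition was measured as FRET fluorescence after 2 h LiveBLAzer substrate at room temperature.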

[8] = target: Aromatase (Homo sapiens) (UniProt P11511); assay: qHTS assay to identify aromatase inhibitors (AID 743083); note: nearly all actives have a fitted effect of over 55% in size; note: potency is the fitted concentration of half-maximal effect
[9] = qHTS assay to identify small molecule antagonists of the thyroid receptor (TR) signaling pathway - cell viability counter screen (AID 743064); note: nearly all actives have a fitted effect of over 50% in size; note: potency is the fitted concentration of half-maximal effect
How it was run: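 Rat GH3 pituitary tumor cells stably expressing two TR response elements driving luciferase were plated, rested 4 h, then dosed with library compounds and T3 (1 nM final). After 23.5 h at 37 °C, CellTiter-Fluor was added for 30 min and fluorescence recorded.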

[10] = tested on: thyroid hormone receptor (rat, GH3 cells); assay: qHTS assay to identify small molecule agonists of the thyroid receptor (TR) signaling pathway (AID 743066; calls by dose curve)
[11] = qHTS assay to identify small molecule antagonists of the estrogen receptor alpha (ER-alpha) signaling pathway - cell viability counter screen (AID 743074; calls by dose curve;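 note: HEK293 cells carrying ER-alpha-UAS-bla reporter stimulated with 17beta-estradiol; nearly all actives have a fitted effect of over 45% in size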)
[12] = target: Estrogen receptor (Homo sapiens) (UniProt P03372); assay: qHTS assay to identify small molecule agonists of the estrogen receptor alpha (ER-alpha) signaling pathway using the BG1 cell line (AID 743079); conditions: BG1Luc4E2 cells, ERE-luciferase agonist, 22 h; activation: at 70.3 µM (top of the series); note: nearly all actives have a fitted effect of over 20% in size; note: potency is the fitted concentration of half-maximal effect
[13] = qHTS assay to identify small molecule antagonists of the estrogen receptor alpha (ER-alpha) signaling pathway using the BG1 cell line (AID 743080; calls by dose curve;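 note: BG1 cells stimulated with 17beta-estradiol alongside compound; nearly all actives have a fitted effect of over 25% in size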; note: potency is the fitted concentration of half-maximal effect)
How it was run: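 Seeding, 24 h rest, compound transfer from DMSO, 17beta-estradiol addition, 21.5 h incubation, CellTiter-Fluor (30 min, 37 C), then ONE-Glo (30 min, room temperature): this sequence was run on BG1-Luc-4E2 reporter cells.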

[14] = qHTS assay to identify small molecule antagonists of the estrogen receptor alpha (ER-alpha) signaling pathway using the BG1 cell line - cell viability counter screen (AID 743081);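 note: compound given together with 17beta-estradiol as the ER stimulus; nearly all actives have a fitted effect of over 45% in size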
[15] = target: Estrogen receptor (Homo sapiens) (UniProt P03372); assay: qHTS assay to identify small molecule agonists of the estrogen receptor alpha (ER-alpha) signaling pathway (AID 743075; calls by dose curve;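 note: HEK293 GripTite cells with ER-alpha and UAS-driven beta-lactamase reporter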; note: potency is the fitted concentration of half-maximal effect)
[16] = qHTS assay to identify small molecule antagonists of the glucocorticoid receptor (GR) signaling pathway - cell viability counter screen (AID 720693); note: nearly all actives have a fitted effect of over 55% in size
[17] = target: Androgen receptor (Homo sapiens) (UniProt P10275); assay: qHTS assay to identify small molecule agonists of the androgen receptor (AR) signaling pathway (AID 743036; active = well fitted activation curve with a large enough effect in the signal ratio in the repeat runs, with a control signal flat, not every such curve was filed as active; inconclusive = weak or mixed curves, or effect the other way; inactive = no such curve, though single readings can be large or run the other way; the % refers to the signal ratio)
How it was run: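 Quantitative HTS of the Tox21 10K library in HEK293 cells bearing a stably integrated UAS-controlled beta-lactamase reporter. Compound exposure lasted 16 h at 37C. Reporter activity was detected by FRET substrate fluorescence after 2 h at room temperature.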

[18] = target: Androgen receptor (Homo sapiens) (UniProt P10275); assay: qHTS assay to identify small molecule agonists of the androgen receptor (AR) signaling pathway using the MDA cell line (AID 743040; note: nearly all actives have a fitted effect of over 20% in size)
How it was run: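 Luciferase agonist assay: 16 h compound exposure at 37C without CO2 in MDA-kb2 AR-luc cells, whose MMTV promoter responds to both AR and GR. Luminescence measured after 30 min room-temperature incubation with ONE-Glo.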

[19] = target: Androgen receptor (Homo sapiens) (UniProt P10275); assay: qHTS assay to identify small molecule antagonists of the androgen receptor (AR) signaling pathway using the MDA cell line (AID 743042; note: nearly all actives have a fitted effect of over 55% in size)
How it was run: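 Antagonist mode: compounds plus R1881 agonist added to MDA-kb2 AR-luc cells, incubated 16 h at 37C. Luciferase reporter luminescence quantified, with multiplexed CellTiter-Fluor readout for cell viability.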

[20] = target: Androgen receptor (Homo sapiens) (UniProt P10275); assay: qHTS assay to identify small molecule antagonists of the androgen receptor (AR) signaling pathway (AID 743035; active = well fitted inhibition curve with a large enough effect in the signal ratio in the repeat runs, not every such curve was filed as active; inconclusive = weak or mixed curves, or effect the other way; inactive = no such curve, though single readings can be large or run the other way; the % refers to the signal ratio)
How it was run: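 Steps: seed AR-UAS-bla GripTite HEK293 cells, incubate 4 h at 37C; pin in test compound, then add agonist R1881; incubate 16 h at 37C; add LiveBLAzer B/G FRET substrate, 2 h at room temperature; read fluorescence.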

Sequence of Estrogen receptor (Homo sapiens) (P03372 whole entry, looked up): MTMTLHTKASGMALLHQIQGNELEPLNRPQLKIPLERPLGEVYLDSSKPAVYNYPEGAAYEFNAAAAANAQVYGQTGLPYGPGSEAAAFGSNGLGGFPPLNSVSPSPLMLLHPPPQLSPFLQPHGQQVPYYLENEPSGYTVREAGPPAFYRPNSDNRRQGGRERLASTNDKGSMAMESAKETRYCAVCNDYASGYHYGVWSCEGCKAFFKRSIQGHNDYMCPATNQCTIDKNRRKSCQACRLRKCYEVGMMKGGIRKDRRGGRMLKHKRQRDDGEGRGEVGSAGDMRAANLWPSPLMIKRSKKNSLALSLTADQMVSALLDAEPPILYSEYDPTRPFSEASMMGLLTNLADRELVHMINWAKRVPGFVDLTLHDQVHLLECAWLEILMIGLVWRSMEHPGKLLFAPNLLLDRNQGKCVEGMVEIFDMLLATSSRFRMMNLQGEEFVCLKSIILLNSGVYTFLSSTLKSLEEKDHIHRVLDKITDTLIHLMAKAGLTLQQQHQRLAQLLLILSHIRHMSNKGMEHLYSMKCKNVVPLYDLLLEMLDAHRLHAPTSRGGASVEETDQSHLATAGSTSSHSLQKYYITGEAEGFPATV
Sequence of Aromatase (Homo sapiens) (P11511 whole entry, looked up): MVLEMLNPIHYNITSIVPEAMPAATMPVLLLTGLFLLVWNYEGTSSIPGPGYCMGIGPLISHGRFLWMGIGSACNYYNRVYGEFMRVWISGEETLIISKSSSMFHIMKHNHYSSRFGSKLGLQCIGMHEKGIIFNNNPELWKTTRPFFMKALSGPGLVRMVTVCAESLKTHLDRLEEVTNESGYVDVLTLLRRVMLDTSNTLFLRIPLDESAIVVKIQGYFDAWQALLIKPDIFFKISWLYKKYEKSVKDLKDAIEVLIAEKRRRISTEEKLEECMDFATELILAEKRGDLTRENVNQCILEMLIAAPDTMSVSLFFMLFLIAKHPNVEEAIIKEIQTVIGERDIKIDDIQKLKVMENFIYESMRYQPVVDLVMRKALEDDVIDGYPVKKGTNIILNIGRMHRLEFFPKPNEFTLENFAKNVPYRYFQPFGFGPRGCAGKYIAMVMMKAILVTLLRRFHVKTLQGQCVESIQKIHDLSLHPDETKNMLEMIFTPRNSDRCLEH
Sequence of Androgen receptor (Homo sapiens) (P10275 whole entry, looked up): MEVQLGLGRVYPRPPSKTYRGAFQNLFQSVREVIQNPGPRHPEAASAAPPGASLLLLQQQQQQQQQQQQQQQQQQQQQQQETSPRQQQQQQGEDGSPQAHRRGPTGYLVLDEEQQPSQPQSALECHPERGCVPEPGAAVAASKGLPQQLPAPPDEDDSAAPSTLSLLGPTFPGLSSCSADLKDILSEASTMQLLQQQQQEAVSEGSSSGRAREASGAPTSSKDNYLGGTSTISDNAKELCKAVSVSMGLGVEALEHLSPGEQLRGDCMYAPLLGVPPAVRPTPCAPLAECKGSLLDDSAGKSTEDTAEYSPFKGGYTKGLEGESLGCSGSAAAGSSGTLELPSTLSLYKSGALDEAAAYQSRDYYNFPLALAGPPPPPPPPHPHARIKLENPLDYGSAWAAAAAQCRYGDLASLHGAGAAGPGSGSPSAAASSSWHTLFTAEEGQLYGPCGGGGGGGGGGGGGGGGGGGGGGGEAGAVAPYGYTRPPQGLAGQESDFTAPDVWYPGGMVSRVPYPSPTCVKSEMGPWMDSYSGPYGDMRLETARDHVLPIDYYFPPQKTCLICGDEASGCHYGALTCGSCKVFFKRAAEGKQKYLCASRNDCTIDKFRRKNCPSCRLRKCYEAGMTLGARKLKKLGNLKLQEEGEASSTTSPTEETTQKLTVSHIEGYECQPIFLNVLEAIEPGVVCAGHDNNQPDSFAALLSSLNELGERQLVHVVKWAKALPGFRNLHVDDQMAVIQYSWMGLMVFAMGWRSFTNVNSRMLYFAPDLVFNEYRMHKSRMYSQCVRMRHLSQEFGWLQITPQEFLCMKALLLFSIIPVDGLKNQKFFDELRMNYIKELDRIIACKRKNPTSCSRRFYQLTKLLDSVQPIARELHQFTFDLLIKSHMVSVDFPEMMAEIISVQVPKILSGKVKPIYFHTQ

| SMILES | Potency [1] | Potency [2] | Potency [3] | Potency [4] | Potency [5] | Potency [6] | Potency [7] | Potency [8] | Potency [9] | Potency [10] | Potency [11] | Potency [12] | Potency [13] | Potency [14] | Potency [15] | Potency [16] | outcome [17] | outcome [18] | Potency [19] | Potency [20] |
| --- | --- | --- | --- | --- | --- | --- | --- | --- | --- | --- | --- | --- | --- | --- | --- | --- | --- | --- | --- | --- |
| CO/N=C(/C1=NOCCO1)c1ccccc1Oc1ncnc(Oc2ccccc2Cl)c1F | 0.0306 µM (active) | 0.0544 µM (active) | 0.0153 µM (active) | 6.91 µM (active) | 30.6 µM (active) | 0.863 µM (active) | 54.9 µM [inconclusive] (active) | 54.4 µM (active) |  |  |  |  |  |  |  |  |  |  |  |  |
| O=[N+]([O-])c1ccc(Cl)c(Cl)c1Cl | inactive | inactive | inactive | inactive | inactive | inactive | inactive | inactive | inactive | inactive | inactive | inactive | inactive | inactive |  |  |  |  |  |  |
| O=C(O)[C@H](O)[C@@H](O)C(=O)O | inactive | inactive | inactive | inactive | inactive |  | inactive | inactive | inactive | inactive | inactive | inactive | inactive | inactive | inactive |  |  |  |  |  |
| CC(Cc1ccc(O)cc1)NCC(O)c1cc(O)cc(O)c1 (centres undefined) | inactive | inactive | inactive | inactive | inactive | inactive | inactive | inactive |  | inactive |  |  | inactive | inactive | inactive |  |  |  |  |  |
| Clc1ccc(C(Cl)(Cl)Cl)cc1Cl | inactive | inactive | inactive | inactive | inactive |  | inactive | inactive | inactive |  | inactive | inactive |  | inactive | inactive |  |  |  |  |  |
| NC(=O)C(Cl)Cl | inactive | inactive | inactive | inactive | inactive | inactive |  | inactive | inactive | inactive | inactive |  |  | inactive |  |  |  |  |  |  |
| CC1CCCC1 | inactive | inactive | inactive | inactive | inactive | inactive |  | inactive | inactive | inactive | inactive |  |  | inactive |  |  |  |  |  |  |
| CCOP(=O)(OCC)Oc1cc(C)nc(C(C)C)n1 | inactive | inactive | inactive | inactive | inactive | inactive |  | inactive |  | inactive | inactive |  |  | inactive |  |  |  |  |  |  |
| CC1(C)[C@H](/C=C2\CCSC2=O)[C@@H]1C(=O)OCc1coc(Cc2ccccc2)c1 | 6.86 µM (active) | 5.45 µM (active) | 10.9 µM (active) | inactive | inactive | 43.3 µM (active) |  | inactive |  | inactive | inactive |  | 68.6 µM (active) | inactive | inactive |  |  |  |  |  |
| ClC1=C(Cl)[C@]2(Cl)[C@H]3[C@H]([C@@H]4C=C[C@H]3C4)[C@@]1(Cl)C2(Cl)Cl | inactive | inactive | inactive | inactive | inactive | 54.5 µM (active) | inactive | inactive | 68.5 µM (active) and 61.1 µM (active) |  | inactive | inactive | inactive | inactive | inactive |  |  |  |  |  |
| C[C@H]1[C@H](c2ccc(Cl)cc2)SC(=O)N1C(=O)NC1CCCCC1 |  |  |  | inactive | inactive | 61.1 µM (active) |  |  |  |  | inactive |  | 61.1 µM (active) | inactive | inactive | inactive | inactive |  |  |  |
| CCCCCCCc1ccc(O)cc1 | 21.7 µM (active) | 19.3 µM (active) | 19.3 µM (active) | inactive | inactive |  | inactive |  |  | inactive | inactive | 24.3 µM (active) | inactive | inactive | inactive |  | inactive | inactive | inactive |  |
| CCC1COC(Cn2cncn2)(c2ccc(Cl)cc2Cl)O1 (centres undefined) | 15.4 µM (active) | 9.69 µM (active) | 19.3 µM (active) | inactive | inactive |  | inactive | 24.3 µM (active) |  | inactive | inactive | inactive |  | inactive | inactive |  |  |  |  |  |
| COc1ccc2c(c1OC)C(=O)O[C@@H]2[C@H]1c2cc3c(cc2CCN1C)OCO3 | inactive |  | inactive | inactive | inactive | inactive |  | inactive | 6.79 µM (active) | inactive | inactive |  |  |  |  |  | inactive |  | inactive | inactive |
| N#Cc1c[nH]cc1-c1cccc2c1OC(F)(F)O2 |  | 8.63 µM (active) | 13.7 µM (active) |  |  | 12.2 µM (active) | 13.8 µM [inhibitor] (active) | 27.3 µM (active) | 27.3 µM (active) |  | inactive | inactive | 48.6 µM (active) | inactive | 17.4 µM [inconclusive] (active) |  |  |  |  |  |
| C#CCC1=C(C)C(OC(=O)C2C(C=C(C)C)C2(C)C)CC1=O (centres undefined) | 19.2 µM (active) | 30.4 µM (active) | 30.4 µM (active) |  | inactive | 60.7 µM (active) |  |  |  |  | inactive |  |  | inactive |  |  |  |  |  |  |
